# In the library only some 4.3% were active in any assay of this set; here they are far more common.
# SMARCA2 activ: activators of SMARCA2 function; MG213 cells, MMTV-luciferase reporter, dexamethasone, overnight; AID 652017; hit rate 1% among 370,000; activation, % at 9.1 µM; in the data active means activation above about 7.8%;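 further: 0% = vehicle wells and 100% = reference activator wells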
# MITF act: MITF TRPM1 promoter activation in melanoma cells. SK-MEL-5 TRPM1-promoter luciferase, 24 h; % of positive control, neutral wells = 0. activation, % at 12.5 µM. hit rate 0.75% among 300,000. AID 588334;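 active means mean activation of at least 80% with every replicate also reaching 80%; inconclusive means mean reaches 80% but some replicate falls short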;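 further: 0% = neutral control wells and 100% = parthenolide positive control wells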
# Wnt act: Wnt/beta-catenin pathway activation; Wnt/beta-catenin reporter cell assay, activator, plate reader; activation, % at 9.35 µM; hit rate 1.2% among 300,000; in the data active means activation above about 30%, passing the limit was not always enough; inconclusive means no clear call, values can overlap the other calls;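 further: 0% = neutral control wells and 100% = positive control wells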
# HSF1 inhib: HSF1 inhibition. AID 2098. hit rate 0.77% among 300,000. NIH3T3-HGL HSE-luciferase, MG132-induced, luminescence 8 h; active compounds read low. activity change, negative = inhibition, % at 7.5 µM (by protocol);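 active means more than half of replicate wells show activity change below -50%, luminescence cut by over half; inconclusive means some wells, but at most half, below -50%; inactive means no replicate well below -50%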;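 further: luciferase reports HSF-1 transcriptional activity via heat shock element; 0% = median of DMSO wells and -100% = zero luminescence signal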
# HSF1 activator: increases HSF-1 driven luciferase reporter signal; NIH3T3-HGL HSF-1 luciferase reporter, MG132, 8 h; 100% = twice DMSO control signal; activation, % at 9 µM; hit rate 1.7% among 300,000;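 active means mean replicate activation of at least 50% with a set share of replicates each reaching 50%; inconclusive means only one of those two conditions met; inactive means mean below 50% and too few replicates reaching it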;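 further: 0% = median of the neutral control wells and 100% = twice that signal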
# esBAF inh: blocks esBAF chromatin remodeling in mouse ES cells. hit rate 2% among 350,000. AID 602393. Bmi1-luciferase knock-in reporter, 24 h; 100% = twice the neutral-well signal. reporter increase, % at 12.5 µM; in the data active means activation above about 40%; inconclusive means no clear call, values can overlap the other calls;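 further: 0% = median of the plate's neutral control wells and 100% = double that signal; a rise in the Bmi1 reporter signal indicates esBAF inhibition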
# * hit, by the source's call; ? = inconclusive; . = no result shown.
SMILES,SMARCA2 activ,MITF act,Wnt act,HSF1 inhib,HSF1 activator,esBAF inh
Cc1ccsc1/C=N/N1CCN(c2ccccn2)CC1,3,.,12,7,21,.
Cc1nn(-c2ccccc2)c(C)c1/C=N/NC(=O)c1cc(C2CC2)[nH]n1,0,-1,.,-4,-24,.
c1ccc(OCc2nc(-c3ccccc3)no2)cc1,-4,102*,78*,18,31,68*
c1cnc2nc(-c3ccc4c(c3)OCO4)cn2c1,7,87*,-2,4,9,?
O=C(Nc1ccccc1)c1cc2ccccc2s1,0,48,13,.,.,45*
COc1ccc(-c2noc(-c3ccccc3-c3ccccc3)n2)cc1,-2,.,0,-1,19,-4
CC=Cc1ccc2n(c1=O)C[C@H]1[C@H](CO)[C@@H](C(=O)Nc3ccccc3)N(CC3CCCC3)[C@@H]21 (mixture of isomers),.,.,.,.,.,1
O=C(Nc1cc(-c2ccccc2)cs1)c1ccco1,3,110*,44*,.,.,67*
O=C(NCC(F)(F)F)[C@@H]1[C@@H](CO)[C@@H]2Cn3c(cccc3=O)[C@@H]2N1C(=O)C1CCCC1,.,.,.,.,.,-3
C=CCc1ccc(OCCCCN2CC(C)CC(C)C2)c(OC)c1 (stereo not given),-5,21,1,-5,-7,-1
COc1cc(/C=N/N(C)C)cc(Br)c1O,-5,-6,4,3,44,-4
CC(C)Sc1nnc(NC(=O)C2CC2)s1,5,27,3,4,-21,14
Clc1ccc(-c2ccnc3nc(N4CCOCC4)nn23)c(Cl)c1,-5,7,-1,.,.,-6
C[C@H](CO)N1C[C@H](C)[C@H](CN(C)C(=O)Nc2ccccc2)Oc2ncc(C#CC3CC3)cc2C1=O,.,.,.,.,.,-11
Cc1cccc(-n2c(C)cc(C(=O)NC3CCCCC3)c2C)c1,2,63,21,-6,-13,16
CC(C)c1ccc(/C=C(\c2nc3ccccc3[nH]2)S(=O)(=O)c2ccccc2)cc1,-2,-87,.,78,102*,.
CC(C)NC(=O)Nc1ccc2c(c1)CC(=O)N([C@@H](C)CO)C[C@@H](C)[C@H](CN(C)C)O2,.,.,.,.,.,6
CC1CC(C)CN(C(=O)Nc2ccc(Br)cc2)C1 (stereo not given),0,12,0,21,16,.
CCn1c2ccccc2c2cc(NC(=O)C(=O)N3CCOCC3)ccc21,5,70,-1,8,30,71*
Cc1cc(C)cc(OCC(=O)Nc2nc(-c3cccnc3)cs2)c1,0,-10,0,-59*,-58,-2
CCOc1ccc(N(CC(=O)NC2CCCC2)C(=O)CCC(=O)Nc2nc(C)cs2)cc1,0,7,2,-6,9,-2
CN(C)C(=O)C[C@H]1C[C@H]2c3cc(NC(=O)C4CCOCC4)ccc3O[C@H]2[C@H](CO)O1,.,.,.,.,.,-3
CN1CCc2c(sc(NC(=O)c3ccc4ccccc4c3)c2C(N)=O)C1,.,121*,.,-22,-40,-15
CCOC(=O)CC(=O)CSc1nc2c(cc1C#N)CCCCC2,6,.,.,-7,-1,52*
CCCCC(=O)Nc1ccc(C(=O)Nc2ccc(S(=O)(=O)Nc3nccc(C)n3)cc2)cc1,3,-1,-1,-64*,-72,.
SMILES,SMARCA2 activ,MITF act,Wnt act,HSF1 inhib,HSF1 activator,esBAF inh
Cc1noc(C)c1S(=O)(=O)Nc1ccc2c(c1)C(=O)N([C@H](C)CO)C[C@@H](C)[C@H](CN(C)Cc1ccccc1)OCCCC[C@H](C)O2,.,.,.,.,.,-11
c1ccc(OCCSc2nc3ccccc3[nH]2)cc1,3,88*,.,26,38,.
CN1C(=O)CSc2ccc(NC(=O)Nc3ccccn3)cc21,0,143*,1,29,22,.
COc1ccc(OC(C)C(=O)N2CCC(C)CC2)cc1 (stereo not given),3,.,.,-66*,-73,6
COc1ccc(N/C=C\C(=O)c2ccc3c(c2)OCO3)cc1,2,53,75*,9,13,.
Cc1ccc(NC(=O)c2ccccc2N(C)S(=O)(=O)c2ccccc2)c(C)c1,-5,-4,-3,30,65*,2
C#CCn1cccc(C(=O)Nc2ccc(OC)cc2)c1=O,5,49,11,11,27,53*
CCOc1ccc(N=C2NC(=O)S/C2=C\c2ccc(N(C)C)cc2)cc1,4,.,.,25,35,50*
CC(=O)Nc1ccc2oc(-c3ccccc3)nc2c1,3,79,64*,10,45,.

# Source: PubChem BioAssay
